Values joined by “and” are separate entries in the source; they are usually repeats but may differ in a detail not shown here. Equal entries are not always repeated. This is part of a sample that, as a whole, favours compounds with a hit. Of some 83,000 tested, about 20% had one in any assay.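 48-hour exposure, single concentration, 96-well plates; percent growth endpoint where 0 means no net growth. Active: below 10.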 Active and inactive are the calls of the source.

Holding throughout (assay): NCI-60 one-dose screen, 48 h (100 = growth as untreated, 0 = no growth, -100 = all killed)
One assay relates to SR leukemia. Particulars: 10 µM unless noted.
The test system of another assay is RPMI-8226 leukemia. Particulars: 10 µM unless noted.
The subject of a further assay is OVCAR-5 ovarian. Particulars: 10 µM unless noted.
The subject of a further assay is OVCAR-4 ovarian. Particulars: 10 µM unless noted.
The test system of a further assay is SK-OV-3 ovarian. Particulars: 10 µM unless noted.
Another assay concerns IGROV1 ovarian. Particulars: 10 µM unless noted.
A further assay relates to OVCAR-3 ovarian. The settings on record: 10 µM unless noted.
For a further assay, the system named is HS 578T breast. The settings on record: 10 µM unless noted.
For a further assay, the system named is NCI/ADR-RES ovarian. Particulars: 10 µM unless noted.
The next assay deals with T-47D breast. The settings on record: 10 µM unless noted.
The subject of a further assay is BT-549 breast. Particulars: 10 µM unless noted.
The next assay relates to MDA-MB-435 melanoma. The settings on record: 10 µM unless noted.
The subject of the next assay is SW-620 colon. The settings on record: 10 µM unless noted.
Another assay relates to MCF7 breast. Particulars: 10 µM.
A further assay deals with HCT-116 colon. Particulars: 10 µM unless noted.
The next assay deals with KM12 colon. Particulars: 10 µM unless noted.
Another assay has as its system OVCAR-8 ovarian. The settings on record: 10 µM unless noted.
A further assay deals with HCC-2998 colon. Particulars: 10 µM unless noted.

On to `CCCCCCCCCCCCCCCCCCOP(=O)([O-])OC1CC[N+](C)(C)CC1`, for which the growth in the assay with SR leukemia was 3.18% (active) and -3.35% (active); in the assay on RPMI-8226 leukemia, 6.44% (active) and -36.6% (active); in the assay with OVCAR-5 ovarian it was -24.1% (active) and -61.2% (active); with OVCAR-4 ovarian, 65.2% (inactive); in the assay with SK-OV-3 ovarian, 35.9% (inactive) and 48.2% (inactive); in the assay on IGROV1 ovarian, -61.7% (active). Also, the growth with OVCAR-3 ovarian was 65.9% (inactive) and 14% (inactive); with HS 578T breast, 11.8% (inactive); in the assay on NCI/ADR-RES ovarian it was 73.5% (inactive) and 54.9% (inactive); with T-47D breast, -18.4% (active) and 2.5% (active); with BT-549 breast, 24.3% (inactive) and -14.9% (active); with MDA-MB-435 melanoma, 15.8% (inactive) and -67.3% (active). Besides, the growth is 46.3% (inactive) and 25% (inactive) in the assay on SW-620 colon; 38.5% (inactive) and 18.4% (inactive) in the assay on MCF7 breast; 19.5% (inactive) and -41.9% (active) in the assay with HCT-116 colon; -44.2% (active) and -95.1% (active) in the assay with KM12 colon.
Take `CC1SC(=S)N(c2ccc(Cl)cc2)C1=O` (stereo not drawn): the growth is 94.8% (inactive) and 79.6% (inactive) in the assay on RPMI-8226 leukemia; 101% (inactive) in the assay on OVCAR-8 ovarian; 91.3% (inactive) and 89.6% (inactive) with OVCAR-5 ovarian; 97.5% (inactive) and 91.3% (inactive) in the assay on OVCAR-4 ovarian; 117% (inactive) and 99.4% (inactive) in the assay with SK-OV-3 ovarian; 128% (inactive) and 92.5% (inactive) in the assay on IGROV1 ovarian. In addition, the growth was 93.3% (inactive) and 97.7% (inactive) in the assay with OVCAR-3 ovarian; 161% (inactive) and 132% (inactive) in the assay with HS 578T breast; 73.9% (inactive) and 62.8% (inactive) in the assay with T-47D breast; 106% (inactive) and 86.2% (inactive) in the assay with BT-549 breast; 106% (inactive) and 99.8% (inactive) in the assay with MDA-MB-435 melanoma; 109% (inactive) and 113% (inactive) with SW-620 colon. Besides, the growth in the assay on MCF7 breast was 96.9% (inactive) and 79.9% (inactive); in the assay on HCT-116 colon, 100% (inactive) and 93.4% (inactive); in the assay on HCC-2998 colon, 90.7% (inactive); in the assay on KM12 colon, 94.6% (inactive) and 108% (inactive).
On to `Cc1c2ccccc2c(C)c2c1ccc1ccccc12`, for which the growth was 63.8% (inactive) in the assay with SR leukemia; 84.3% (inactive) in the assay on RPMI-8226 leukemia; 95.6% (inactive) in the assay with OVCAR-5 ovarian; 89.9% (inactive) in the assay on OVCAR-4 ovarian; 99.4% (inactive) in the assay with SK-OV-3 ovarian; 81% (inactive) in the assay on IGROV1 ovarian. For the same molecule, the growth in the assay on OVCAR-3 ovarian is 105% (inactive); in the assay on HS 578T breast, 98% (inactive); in the assay with T-47D breast, 65.3% (inactive); in the assay with BT-549 breast, 98.8% (inactive); with MDA-MB-435 melanoma, 92% (inactive); in the assay with SW-620 colon it was 99.9% (inactive). In addition, the growth with MCF7 breast was 32.2% (inactive); with HCT-116 colon it was 81.3% (inactive); with HCC-2998 colon, 104% (inactive); with KM12 colon it was 89.3% (inactive).
For the molecule `Cn1c2c(c3ccccc31)CCN1C[C@@H]3CCCC[C@H]3C[C@@H]21`, the growth was 14.1% (inactive) with SR leukemia; 16.7% (inactive) with RPMI-8226 leukemia; 25% (inactive) with OVCAR-5 ovarian; 40.9% (inactive) in the assay on OVCAR-4 ovarian; 9.15% (active) in the assay with SK-OV-3 ovarian; -74.3% (active) in the assay with OVCAR-3 ovarian. The growth was 32.9% (inactive) in the assay with T-47D breast; 22.5% (inactive) in the assay with BT-549 breast; -53.4% (active) with MDA-MB-435 melanoma; 13.5% (inactive) with SW-620 colon; 13.9% (inactive) in the assay on MCF7 breast; -10.1% (active) in the assay on HCT-116 colon. Moreover, the growth is -4.34% (active) in the assay on HCC-2998 colon and -32.3% (active) in the assay on KM12 colon.
On to `CCC1OC(OC)C=CC1=O` (stereo not drawn), for which the growth is 81.5% (inactive) with SR leukemia; 110% (inactive) with RPMI-8226 leukemia; 123% (inactive) with OVCAR-5 ovarian; 103% (inactive) with OVCAR-4 ovarian; 102% (inactive) with SK-OV-3 ovarian; 137% (inactive) with IGROV1 ovarian. In addition, the growth in the assay on OVCAR-3 ovarian is 95.4% (inactive); in the assay on HS 578T breast, 96.9% (inactive); with T-47D breast, 95.1% (inactive); with BT-549 breast, 88.8% (inactive); in the assay on MDA-MB-435 melanoma, 98.6% (inactive); in the assay on SW-620 colon it was 100% (inactive). In addition, the growth in the assay on MCF7 breast is 89.9% (inactive); in the assay on HCT-116 colon, 96.5% (inactive); in the assay with HCC-2998 colon it was 122% (inactive); in the assay on KM12 colon, 99.7% (inactive).
In the case of `Cc1ccc2nc(-[n+]3cc4ccccc4cc3C)ccc2c1`, the growth is 33.2% (inactive) in the assay on SR leukemia; 15.1% (inactive) in the assay with RPMI-8226 leukemia; 61.4% (inactive) with OVCAR-5 ovarian; 28.6% (inactive) with OVCAR-4 ovarian; 38.3% (inactive) in the assay on SK-OV-3 ovarian; 46.4% (inactive) in the assay on IGROV1 ovarian. Moreover, the growth in the assay on OVCAR-3 ovarian is 44.6% (inactive); in the assay with T-47D breast, 15.3% (inactive); in the assay with BT-549 breast, 0.0135% (active); in the assay on MDA-MB-435 melanoma it was 27.8% (inactive); in the assay with SW-620 colon, 55.8% (inactive); in the assay on MCF7 breast, 20.3% (inactive). The values for the growth with HCT-116 colon, in the assay on HCC-2998 colon and in the assay with KM12 colon were 25.8% (inactive), 42.1% (inactive) and 31.5% (inactive), respectively.
For `COc1ccccc1OC(=O)Oc1ccccc1OC`, the growth with SR leukemia is 103% (inactive) and 101% (inactive); in the assay with RPMI-8226 leukemia, 105% (inactive) and 72.9% (inactive); in the assay with OVCAR-5 ovarian, 117% (inactive) and 97.6% (inactive); in the assay with OVCAR-4 ovarian, 114% (inactive) and 99% (inactive); with SK-OV-3 ovarian, 112% (inactive); in the assay with IGROV1 ovarian, 105% (inactive) and 97.2% (inactive). For the same molecule, the growth is 119% (inactive) and 96.3% (inactive) with OVCAR-3 ovarian; 123% (inactive) and 100% (inactive) with T-47D breast; 97% (inactive) in the assay with BT-549 breast; 112% (inactive) and 96% (inactive) in the assay with MDA-MB-435 melanoma; 94.6% (inactive) and 92.8% (inactive) in the assay with SW-620 colon; 96.1% (inactive) and 88.8% (inactive) in the assay on MCF7 breast. For the same molecule, the growth in the assay with HCT-116 colon was 99.9% (inactive) and 101% (inactive); with HCC-2998 colon, 102% (inactive) and 94.6% (inactive); in the assay with KM12 colon, 107% (inactive) and 98% (inactive).
As to `CCCCCCC(C)c1ccccc1O` (stereo not drawn) (tested in a mixture with another compound), the growth with RPMI-8226 leukemia is 95.6% (inactive); in the assay on OVCAR-5 ovarian, 104% (inactive); in the assay on IGROV1 ovarian, 111% (inactive); in the assay on OVCAR-3 ovarian it was 111% (inactive); in the assay on HS 578T breast, 101% (inactive); in the assay on NCI/ADR-RES ovarian, 98.6% (inactive). Further, the growth in the assay on T-47D breast is 94.8% (inactive); with BT-549 breast, 108% (inactive); with MDA-MB-435 melanoma, 98.7% (inactive); in the assay on SW-620 colon, 103% (inactive); with MCF7 breast, 116% (inactive); with HCT-116 colon, 111% (inactive). The growth in the assay on HCC-2998 colon is 103% (inactive); in the assay on KM12 colon it was 107% (inactive).
For `CNC(=O)N/N=C/c1ccc([N+](=O)[O-])o1`, the growth is 82.8% (inactive) in the assay with SR leukemia; 83.6% (inactive) in the assay on RPMI-8226 leukemia; 110% (inactive) in the assay on OVCAR-5 ovarian; 108% (inactive) in the assay on OVCAR-4 ovarian; 109% (inactive) in the assay on SK-OV-3 ovarian; 98.1% (inactive) in the assay with IGROV1 ovarian. Also, the growth was 103% (inactive) in the assay with OVCAR-3 ovarian; 98.1% (inactive) with HS 578T breast; 108% (inactive) in the assay with NCI/ADR-RES ovarian; 104% (inactive) with T-47D breast; 110% (inactive) in the assay with BT-549 breast; 121% (inactive) in the assay on MDA-MB-435 melanoma. For the same molecule, the growth is 105% (inactive) in the assay with SW-620 colon, 95.3% (inactive) in the assay with MCF7 breast, 94.8% (inactive) in the assay with HCT-116 colon and 92.2% (inactive) in the assay on KM12 colon.

The record behind these values is PubChem BioAssay (NCI).
